# Test results published in the supplement of paper PMC6555819.
# Key:
# Assay in all cases: PBM binding z-score (relative to random genomic background probes); higher = stronger binding; sequences stand for … in GC…GCGATTGACAGCGTAGAATGAAGG
# [1] = system: RARb homodimer (NR concentration 270 nM)
# In short: (§1)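 Regression normalization was applied to scanned fluorescence from custom Agilent 4×180K protein-binding microarrays. Before scanning, arrays were incubated 1 h with ligand-free nuclear receptor dimers, and binding was detected with antibodies against each partner (one per run). Binding z-scores use the random background probes as reference.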
# [2] = system: RARg:RXRa (NR concentration 270 nM, RXRa partner concentration 90 nM)
# In short: as §1
# [3] = system: RARg homodimer (NR concentration 270 nM)
# In short: as §1
# [4] = system: RXRa DBDmut IVT, anti-RXR (DBD mutation: RXRa K156A/R161A, NR concentration 90 nM)
# In short: as §1
# [5] = system: RXRa homodimer (NR concentration 180 nM)
# In short: as §1
# [6] = system: THRa:RXRa (NR concentration 90 nM, RXRa partner concentration 90 nM)
# In short: as §1
# [7] = system: THRa homodimer (NR concentration 90 nM)
# In short: as §1
# [8] = system: VDR:RXRa (NR concentration 270 nM, RXRa partner concentration 90 nM)
# In short: as §1
# [9] = system: VDR homodimer (NR concentration 270 nM)
# In short: as §1
Sequence,PBM binding z-score [1],PBM binding z-score [2],PBM binding z-score [3],PBM binding z-score [4],PBM binding z-score [5],PBM binding z-score [6],PBM binding z-score [7],PBM binding z-score [8],PBM binding z-score [9]
ACTAGCAGGCCAAGTTTGGCTCACTCAAACAAAG,-0.243,-0.36,-0.0918,-0.118,-0.415,-0.267,-0.863,-0.767,-0.448
CCTATTAGTTGACCATGAGGGCAACCGAAGCTCG,2.22,1.32,1.16,0.831,0.812,2.11,1.79,1.02,1.43
AATCAAAGTTCACTAGGTAACGTAAGATTCAGCT,3.41,4.44,4.91,4.32,3.38,2.02,0.0511,3.91,3.46
ACTAGCAGGCCAAGTTTGGGTCTCTCAAACAAAG,0.00651,-0.231,-0.0296,-0.0597,-0.754,-0.042,-0.533,-0.766,-0.181
CCTTACGGGTCAAAGTTATAGCACGGGTGGTACG,2.72,4.74,3.89,1.42,5.29,2.3,-0.124,3.54,1.46
GGAATGAGGGCAAAGTTGATAGCATCTGTCGACG,1.42,2.19,1.83,2.73,2.31,1.89,0.391,1.82,1.75
GCGACTGGGGCATAGCAGGTTACCATAAGGTTGG,1.04,0.402,0.629,-0.432,0.456,2.44,-0.122,-0.336,-0.335
CGTCCAAGGTCAAAGGTCAGTGAAGAGATGACGG,5.42,8.7,7.94,3.87,10,4.99,2.62,6.76,4.06
CATACAGGGTCAGCTCGGCCAGAGTAGGGACGGC,3.1,4.38,4.49,1.2,3.95,3.01,0.883,3.32,0.595
TGTCAAAGTGCAAAGGTAACGTAAGTATCCACAC,1.33,2.55,1.78,0.968,2.55,1.94,-0.723,1.59,0.351
AGTCAAAGTTCAGGATGAGGTAACGTAAAGCACG,3.38,4.78,4.82,2.73,3.26,4.21,1.73,2.88,2.09
TGTCAAAGTTCAAACGTAACGTAAGTATCCACAC,3.89,5.71,6.15,4.86,5.15,2.12,-0.319,4.68,4.63
CAAACTAGGTCAAAGGTCACAGTCGAGCCAACCA,5.31,8.75,7.36,2.94,9.91,5.02,2.38,6.63,2.73
GCAGACAGGTCAAACGCAGGTAACTCAGGGTGGC,2.7,5.58,4.53,2.16,4.65,3.23,-0.195,3,0.795
CTAACTAGGTCAGAACAGGACAGTGAAGGATGAT,2.03,1.85,3.26,0.797,1.07,3.55,0.222,0.705,-0.144
CCAAACAGGTGAGAAGGTAACTCAGCCTCGATTA,0.453,0.434,0.256,-0.0242,0.335,0.199,0.0192,-0.0119,-0.08
CCTCGTTGGTCAAGGTCACACACGCTATAGGTAC,4.51,4.58,5.23,1.8,4.83,4.05,4.37,3.93,3.86
TCATATAGGTAAACAGGAGAAAGTCCGTAAGTTA,-0.0173,0.0941,0.0897,1.4,0.771,0.0424,-0.0606,0.716,0.309
CCTTACGGGTCACTCCTGGTTATAGCATCGGAGT,2.89,4.05,4,1.26,3.9,2.86,-0.0278,2.79,1.19
TGAATGAGGTTAAAGATCAGGCAACGTGGCGTCG,0.653,2.44,1.16,1.02,3.63,2.71,0.312,1.88,0.286
GGAACGAGGGCATTCGAGTTGATTGCATGGCGAT,0.671,1.07,1.15,3.28,0.842,3.52,-0.335,3.81,3.28
CGTCAAAGTTCAACTAAGGTAACGTACAGCACGC,4.47,6.1,6.82,4.86,5.14,5.27,2.13,4.64,4.15
GCTAGCAGGCCATTTGGGTCACACAATGACGGGC,1.93,1.23,1.48,-0.0753,1.2,2.03,0.818,1.24,0.18
CCTTGGAGGACAACAGGAGGTCAGAGCTGCCAGA,3.58,3.49,3.03,0.451,2.08,2.88,1.13,1.99,1.24
TCGAGTAGGCTAGTCGGGGCATTCAGCCAACATA,-0.562,-0.554,-0.738,-0.313,-0.347,-0.266,-0.771,-0.402,-0.582
AGTTACGGGTCAACGAGGTTATAGCACGCGTATA,3.88,5.45,5.57,2.14,6.14,3.97,1.18,7.65,3.49

Sequence,PBM binding z-score [1],PBM binding z-score [2],PBM binding z-score [3],PBM binding z-score [4],PBM binding z-score [5],PBM binding z-score [6],PBM binding z-score [7],PBM binding z-score [8],PBM binding z-score [9]
CTACCAAGGTGAACAAGGTGGTTGATTACTATTC,0.848,0.716,0.76,0.305,0.617,1.7,0.798,1.84,-0.122
AGAATGAGGTTATACGTAGATCAGGTAAGAAAGT,1.16,1.68,1.19,1.81,2.31,2.39,1.01,1.58,0.844
GGAACGAGTGCAAGTTGATAGCAGAGTTTGATGG,-0.0389,-0.00885,0.227,3.42,0.155,-0.241,-0.787,–,2.87
TCATATAGGTAAAAGGTGAAACTCGGTGTGGTAA,2.15,2.48,1.17,1.9,3.81,2.16,0.677,2.04,0.686
ATCGAAAGGTCGTAAGGTGAGTATACAGAAAGGC,3.06,4.61,3.87,1.72,5.29,3.35,1.64,3.26,1.24
CCTTACGGGTCACTGAAAGGTTATAGCATTTGGA,4.08,6.85,4.86,1.54,5.63,3.44,0.371,4.52,1.14
CCTCGGAGGACAACAGGAGGTCAGAGCGGCCAGA,3.6,3.74,3.91,0.253,2.11,2.87,1.31,2.92,1.51
CCTCGGAGGACAACAGGGGGTCAGAGCTGCCAGA,3.52,4.25,3.49,0.19,3.24,3.27,1.04,3.17,1.28
CCTACTGGGCCATCAGGTCATTCATATCAACGTT,2.53,1.94,1.92,0.469,1.3,3.03,3.02,1.67,2.34
TCATATAGGTAAATGCTGGGTGAAAGTCCGATCT,0.617,0.24,0.16,1.48,0.693,0.785,0.692,0.641,0.384
ACAGACAGGTGATGAAGGTAACTCAAGCTATCAT,0.13,0.288,0.537,-0.0436,0.166,0.289,-0.0849,0.0355,-0.318
CAAACTAGGTCAAAGGTCAAATTCGAGCCAACCA,4.86,8.92,7.49,3.06,10.2,4.77,1.67,6.75,3.08
GCATATAGGTAATACAAAGTGAAAGTCCGATTGT,-0.658,0.129,0.264,0.278,0.0953,0.0465,-0.756,-0.024,-0.321
TAGCCTAGATCATGGGCCAGTATACCACGCGAAC,-0.389,-0.301,-0.388,-0.748,-0.39,-0.674,-0.848,-0.59,-0.532
AGAACGAGGGCAATGAGATGATAGCACGGGTGGC,0.913,0.982,1.72,1.59,0.713,0.651,0.199,0.474,0.718
TCATATAGGTAAACAGGTGAAAGTTCGTAAGTTA,1.49,1.11,0.601,1.62,2.31,1.4,0.587,1.98,1.55
CATCCAGGGTCAGCTAGGCCAGAGTAGGGACGGC,3.29,4.74,4.96,1.35,4.41,3.18,1.34,3.97,1.51
CCTACTGGGCCAACGGTCATTGATTCCAATGCTC,1.45,0.293,0.841,-0.454,-0.191,-0.306,-0.382,-0.502,-0.141
GTACAAAGGTGAATAGGTCGTTGATGAGTAGGCG,3.11,4.37,2.79,0.47,3.43,1.72,-0.0459,2.18,0.65
CGTCCAGGGTCATAGGAGGTCAGTGAAGACAGAT,4.98,6.27,6.23,3.62,6.72,5.12,2.18,6.65,4.31
TCAGACAGGCGAAGGTAACTCAGGTACGCAGTCG,-0.405,-0.089,-0.377,0.863,0.579,0.951,-0.297,0.498,-0.35
CGAACTAGGTCATTGACATGACAGTGAATAGTAA,2.55,3.68,4.2,2.17,2.84,2.68,0.792,2.16,1.36
GGAACGAGGGGATTCGAGTTGATAGCATGGCGAT,-0.999,-0.337,-0.0526,-0.0556,-0.258,0.618,-0.631,0.173,0.0927
GCTAGATGGTCAGTAAAAGGTCACACACCGGTCG,5.31,5.52,4.87,0.182,5.18,3.69,1.89,3.91,1.57
CCTAGCAGGCCAATATGGGTCACTCAAGGCTTGA,2.09,1.38,1.31,-0.181,1.36,2.5,-0.509,0.862,-0.211
CCTATTACTTGACCATAAGGGCAACCGAAGCTCG,1.99,0.821,1.15,0.77,0.915,1.84,1.86,0.976,1.23
